# Compound activity (PubChem BioAssay)
# D2 PAM-1 = positive allosteric modulators of human D2 dopamine receptor; P14416; HEK293 T-REx D2, calcium flux, EC20 dopamine potentiation; potentiation, % at 10 µM; hit rate 0.34% among 340,000; AID 485347;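 active = potentiation over 3 SD above the plate norm, cut at about 30% in these data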; note: 0% is about no effect
# Target sequence (P14416 whole entry, looked up): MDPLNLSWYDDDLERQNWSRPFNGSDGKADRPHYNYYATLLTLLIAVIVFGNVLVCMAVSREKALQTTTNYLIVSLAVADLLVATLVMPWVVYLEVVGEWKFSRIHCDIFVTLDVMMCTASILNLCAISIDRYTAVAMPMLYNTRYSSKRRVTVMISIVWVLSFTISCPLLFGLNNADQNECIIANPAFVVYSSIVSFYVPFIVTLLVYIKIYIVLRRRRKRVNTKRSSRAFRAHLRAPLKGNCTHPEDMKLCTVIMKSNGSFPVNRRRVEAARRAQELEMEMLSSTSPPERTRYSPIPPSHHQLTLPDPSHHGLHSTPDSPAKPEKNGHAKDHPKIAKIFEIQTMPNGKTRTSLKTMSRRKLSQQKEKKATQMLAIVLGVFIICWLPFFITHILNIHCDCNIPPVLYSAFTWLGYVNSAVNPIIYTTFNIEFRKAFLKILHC
#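 Tetracycline-induced HEK293 T-REx cells force-coupled to calcium signalling expressed D2; compounds were pin-added after a 10 s baseline, read kinetically 180 s, then an EC20 dopamine challenge followed with a further 180 s calcium read.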
# D2 PAM-2 = positive allosteric modulators of human D2 dopamine receptor | potentiation, % (concentration not given with the values) | DiscoveRx D2 beta-arrestin cells, luminescence, 90 min; 100% = 57 uM dopamine signal | AID 624464 | P14416 | hit rate 0.23% among 360,000; in the data active = potentiation above about 50%; inconclusive = mostly about 30% to 49%
#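 PathHunter beta-arrestin assay in DiscoveRx D2 cells. Compounds were added with an EC20 of dopamine (50 nM final) for 90 min at 37 deg C. Luminescence was read 1 h after detection reagent, with 57 uM dopamine as the EC100 control.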
# D2 ag-1 = agonists of human D2 dopamine receptor (beta-arrestin); hit rate 0.084% among 360,000; activation, % (no concentration beside the values); P14416; DiscoveRx PathHunter D2 beta-arrestin, luminescence, 90 min; 100% = 57 uM dopamine signal; in the data active = activation above about 40%; inconclusive = between about 15% and that limit
#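 DiscoveRx PathHunter D2 beta-arrestin cells (2,100/well) attached overnight, then compound-stimulated 90 min at 37 C in HBSS/10 mM HEPES/0.1% Tween-20 buffer; beta-galactosidase complementation read by luminescence after 1 h at ambient temperature. Dopamine 57 uM final (EC100) as control.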
# D2 ag-2 = agonists of human D2 dopamine receptor; P14416; HEK293 T-REx D2 cells, calcium flux agonist mode; activation, % at 2 µM; hit rate 0.53% among 340,000; AID 485358;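 active = activation over 3 SD above normal in the single-dose calcium agonist read, cut at about 30% in these data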; note: 0% is about no effect
#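 Agonism is scored from calcium flux in a force-coupled, inducible HEK293 cell line expressing D2, read kinetically for 180 s after compound addition against dopamine controls.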
# D2 antagonist = antagonists of human D2 dopamine receptor; AID 485344; P14416; inhibition, % at 10 µM; hit rate 2% among 340,000; HEK293 TREx D2 cells, calcium flux, dopamine EC80; in the data active = inhibition above about 30%; inactive = below that, where a call was filed; note: 0% is about no effect
#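 Compounds are added to dye-loaded, induced HEK293 T-REx cells coupled to calcium release via D2; after a 3 min kinetic read an EC80 dopamine stimulus is given and fluorescence is recorded for 3 more min.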
# * hit, by the source's call; ? = inconclusive; . = not tested or not shown. This is a sample that favours compounds with a hit; in the whole collection about 2.4% have one here.
SMILES,D2 PAM-1,D2 PAM-2,D2 ag-1,D2 ag-2,D2 antagonist
Cc1ccc(-n2c(/C=C/c3ccc(Br)s3)nc3ccccc3c2=O)cc1,11.0,.,.,-0.1,.
Cc1ccc(S(=O)(=O)N(C)C)cc1NC(=O)C(C)[N+]12CCN(CC1)CC2 (stereo not drawn),-6.2,5.4,-3.8,-7.2,31.7*
CCOC(=O)C(NC(=O)CCl)(Nc1ccc(C(O)(C(=O)OCC)C(F)(F)F)cc1)C(F)(F)F (stereo not drawn),2.9,-8.2,-2.9,0.3,-1.3
O=[N+]([O-])c1ccc(N2CCNCC2)cc1NCc1ccco1,-23.9,-30.4,-0.7,-0.6,61.3*
O=c1cccc2n1CC1CC2CN(C(c2ccccc2)c2sc3ncnn3c2O)C1 (stereo not drawn),4.1,-1.2,-1.7,1.3,31.6*
OC(CN1CCC(c2c[nH]c3ccccc23)CC1)C(F)(F)F (stereo not drawn),-15.4,-9.9,-5.3,0.4,77.0*
CC1CN(c2cc([N+](=O)[O-])ccc2Cl)CC(C)N1 (stereo not drawn),-18.7,-4.0,-3.1,0.4,68.7*
CN(C)c1cccc(CN2CCN(c3ccccc3)CC2)c1,.,-10.4,6.0,.,.
COc1ccc(-n2c(/C=C/c3cccc(F)c3)nc3ccccc3c2=O)cc1Cl,6.6,.,.,-0.1,.
CCN(CC)CCSc1nc2ccccc2c(=O)n1-c1ccc(Cl)cc1,-0.2,.,.,-4.1,.
O=C(c1ccc2c(c1)N(Cc1c(F)cccc1Cl)C(=O)c1ccccc1S2)N1CCC2(CC1)OCCO2,-0.7,.,.,-0.5,.
COc1ccc(-n2c(/C=C\c3ccccc3F)nc3ccccc3c2=O)cc1OC,-7.2,.,.,-0.3,.
NNCc1cccc(O)c1,-3.1,-9.4,1.7,-0.4,-22.1
CCOC(=O)C(NC(=O)CC)(Nc1ccc(C(O)(C(=O)OCC)C(F)(F)F)cc1C)C(F)(F)F (stereo not drawn),15.2,0.4,-4.1,-0.6,34.2*
COc1cccc(CNCCc2c[nH]c3ccccc23)c1,-20.9,-23.3,3.4,1.8,46.3*
Cc1cccc(Cn2cccc(C(=O)Nc3nnc(C)s3)c2=O)c1,2.7,.,.,-1.5,.
O=C1NC(=O)[C@]2(Cc3ccccc3N3CCN(c4ccccc4)CC32)C(=O)N1Cc1ccccc1 (stereo partly drawn),-18.0,8.8,?,34.7*,39.8*
CCN1C(=O)NC(=O)/C(=C/c2cc(C)n(-c3sc(C)c(C)c3C#N)c2C)C1=O,44.2*,11.2,0.1,-1.5,-24.3
Nc1ccc(N2CCN(Cc3ccccc3Cl)CC2)c(Cl)c1,-27.1,-10.7,-2.8,2.6,28.2
CCOC(=O)CC1=C(C(=O)OCC)C2(C(=O)Nc3ccccc32)C(C#N)=C(N)O1 (stereo not drawn),-6.0,75.2*,11.9,-0.5,10.1
COc1ccccc1N1CCN(CCc2ccccc2)CC1,-32.5,-6.7,0.0,0.6,73.5*
CSc1ncc(CN2CCCC(C(=O)c3ccccc3SC)C2)cn1 (stereo not drawn),-15.3,-33.6,-4.9,-1.4,5.1
CCOc1ccc(CN(CCc2ccc3c(c2)OCO3)Cc2cc(OC)ccc2O)cc1,-6.8,.,.,-0.4,.
CCC(C(=O)Nc1ccccc1F)N1C(=O)CN=C(c2ccccc2)c2ccccc21 (stereo not drawn),10.1,.,.,0.5,.
N#CC1=C(N)Oc2c(c(=O)oc3ccccc23)C1c1ccncc1 (stereo not drawn),-8.2,-6.9,-0.3,-0.2,-10.8
SMILES,D2 PAM-1,D2 PAM-2,D2 ag-1,D2 ag-2,D2 antagonist
CC1=CC(=O)C2=C(C)CC(O)C3C(C)C(=O)OC3C12 (stereo not drawn),3.5,2.8,2.0,0.1,35.2*
O=C(CCN1CC=C(c2ccccc2)CC1)NCc1ccccc1,.,-10.4,-2.0,.,.
CSc1ccc(C(=O)C2CCCN(CCCn3cccn3)C2)cc1 (stereo not drawn),-15.2,-10.7,-3.1,-0.3,35.9*
COc1ccccc1N1CCN(Cc2ccc(Br)cc2)CC1,-20.9,-66.3,-2.7,0.1,93.7*
O=c1c2ccccc2nc(/C=C/c2ccccc2O)n1-c1ccc(Br)cc1,1.8,.,.,0.1,.
CC1CCN(CC#CCOc2ccc(Cl)cc2)CC1,-24.4,-2.1,-2.3,0.6,86.3*
CCN1CCN(c2ccc(N)c(C)c2)CC1,-9.1,-12.4,-1.9,0.0,49.4*
Cc1ccccc1-n1nc(C)c2c1NC(=O)CSC2c1ccccc1C(F)(F)F (stereo not drawn),-0.6,.,.,-1.3,.
CN1CCN(c2ccc([N+](=O)[O-])cc2Cl)CC1,-6.8,-15.8,-3.2,1.4,10.3
CNc1cc(N2CCNCC2)ccc1[N+](=O)[O-],-10.8,-4.7,-0.4,-0.3,0.3
CCCC12CN3CC(C)(CN(C1)C3c1c(C)[nH]c(=O)[nH]c1=O)C2=O (stereo not drawn),5.0,.,.,-1.0,.
CCCC1=C(C(=O)OCC)C2(C(=O)Nc3ccc(C)cc32)C(C#N)=C(N)O1 (stereo not drawn),19.3,?,4.8,-0.2,6.8
Cc1ccc(Cn2cccc(C(=O)Nc3cc(C)on3)c2=O)cc1,18.7,.,.,21.3,.
c1ccc2c(CN3CCN(C4CCCCC4)CC3)c[nH]c2c1,-9.7,-18.5,-0.6,-0.2,-10.1
COc1ccc2c(c1OC)CN1CCc3cc4c(cc3[C@H]1C2)OCO4,-18.2,-19.3,2.2,-0.3,21.1
Cc1ccc(OCC(=O)Nc2ccc(Cl)cc2C(=O)c2ccccc2)c(Br)c1,-1.7,.,.,0.3,.
Cc1cccc(-n2nc(C)c3c2NC(=O)CSC3c2ccccc2Cl)c1 (stereo not drawn),3.2,.,.,0.2,.
O=C(c1ccc2c(=O)n(Cc3ccc4c(c3)OCO4)c(=S)[nH]c2c1)N1CCC2(CC1)OCCO2,6.4,-10.1,-0.8,0.1,43.9*
CCOc1ccc(C2C(C#N)=C(N)Oc3c2c(=O)oc2ccccc32)cc1 (stereo not drawn),-3.8,-11.4,-3.3,-0.7,30.7*
Cc1ccc(OCC(=O)N2CCN(CCc3ccncc3)CC2)cc1C,14.8,.,.,-1.9,.
CC(=NCCC1=CCCCC1)c1c(O)n(-c2ccccc2)c(=O)[nH]c1=O,-8.6,-2.6,-5.5,-0.1,31.0*
O=C(Nc1ccccc1C(F)(F)F)c1cccn(Cc2ccccc2)c1=O,5.5,.,.,0.6,.
CN1CCN(c2ccc([N+](=O)[O-])c(NCc3ccco3)c2)CC1,-18.0,-43.2,-1.9,-0.6,52.7*
COC(=O)C1=C(c2ccc(OCc3ccccc3)cc2)C[C@@H]2CC[C@H]1N2C(=O)NC1CCN(Cc2ccccc2)CC1,-11.2,-102.7,2.1,-1.2,69.8*
COc1ccccc1N1CCN(Cc2ccccc2Cl)CC1,-20.9,-14.0,-1.8,3.9,79.3*
CC1CC2CC(=O)CCC2(C)C2CCC3(C)C(O)CCC3C12 (stereo not drawn),.,-5.4,-1.2,.,.
